The sample as a whole holds a higher share of hits than the screen did.
VACV Venus inh: qHTS for Stage-Specific Inhibitors of Vaccinia Orthopoxvirus: Venus Reporter Primary qHTS; Vaccinia virus Venus reporter expression, fluorescence; Potency, µM (doses to about 36.5 µM), for inactives: at the highest dose activity change, negative = inhibition, hits mostly inhibitors; 330,000 compounds, 0.46% hits; AID 720580, 2013; calls by dose curve; tested in A549 cells; also: potency is read from the fitted curve at half-maximal effect; % is scaled to controls: 0 for no effect and ±100 for the full control effect; nearly all actives have a fitted effect of over 30% in size
CHX counter: Cycloheximide Counterscreen for Small Molecule Inhibitors of Shiga Toxin; max response, %; AID 2314, 2010; 300,000 compounds, 12% hits; cell reporter, cycloheximide protein synthesis inhibition counterscreen; in the data active = max response mostly above about 13%, no sharp cut-off; inactive = mostly below about 14%; also: read at 38.3 µM for the half of the compounds with a filed dose; 0% is about no effect
Lassa entry inh: qHTS for Inhibitors of binding or entry into cells for Lassa Virus; Lassa virus pseudotype entry inhibition, cell reporter; Potency, µM (series often up to 37.9 µM), without a hit: top-dose activity change, negative = inhibition, usual class: inhibitors; 300,000 compounds, 1.2% hits; calls by dose curve; tested in HEK293 cells; also: potency is read from the fitted curve at half-maximal effect; % is scaled to controls: 0 for no effect and ±100 for the full control effect; nearly all actives have a fitted effect of over 50% in size
Vaccinia mCherry: qHTS for Stage-Specific Inhibitors of Vaccinia Orthopoxvirus: mCherry Reporter Primary qHTS; Vaccinia virus mCherry reporter infection, fluorescence; Potency, µM (doses to about 36.5 µM), inactives show top-dose activity change, negative = inhibition, most hits filed as inhibitors; 310,000 compounds, 0.63% hits; calls by dose curve; tested in A549 cells; also: potency is read from the fitted curve at half-maximal effect; % is scaled to controls: 0 for no effect and ±100 for the full control effect; nearly all actives have a fitted effect of over 35% in size
MARV entry inh: qHTS for inhibitors of binding or entry into cells for Marburg Virus. Marburg virus pseudotyped entry inhibition, cell reporter. Potency, µM (top dose mostly 37.8 µM), for the others: at the top dose activity change, negative = inhibition, most hits filed as inhibitors. 300,000 compounds, 1.8% hits. AID 540276, 2011; calls by dose curve; tested in HEK293 cells; also: potency is read from the fitted curve at half-maximal effect; % is scaled to controls: 0 for no effect and ±100 for the full control effect
Shiga inhibitor: A qHTS for Small Molecule Inhibitors of Shiga Toxin | Vero cells, Shiga toxin protein synthesis inhibition reporter | inhibition, % at 38.7 µM | 290,000 compounds, 9.2% hits | AID 2315, 2010; in the data active = inhibition mostly above about 28%, no sharp cut-off; inactive = mostly below about 43%; also: 0% is about no effect
* = called active by the depositor; [ ] = remark or other dose.

Screening CCc1ccccc1NC(=O)Cn1c(=O)n(-c2ccccc2)c(=O)c2oc3ccccc3c21 returned VACV Venus inh -18%, Lassa entry inh -15%[46.1 µM] and Vaccinia mCherry inactive.
`COCCNC(=O)c1c[nH]c2ccc(S(=O)(=O)N3CCc4ccccc43)cc2c1=O` gave VACV Venus inh 5.6µM*, CHX counter 19, Lassa entry inh inconclusive, Vaccinia mCherry inconclusive, MARV entry inh inconclusive and Shiga inhibitor -22.
`COC(=O)Cn1cnc2c(cnn2-c2ccc(OC)cc2)c1=O` gave VACV Venus inh 6%, CHX counter 23*, Lassa entry inh 12%[46.1 µM], Vaccinia mCherry inactive, MARV entry inh 9%[46.1 µM] and Shiga inhibitor 42.
`CCCOc1ccc(C(=O)NCc2ccco2)cc1` gave CHX counter 35*, Lassa entry inh inconclusive, MARV entry inh 10% and Shiga inhibitor 74*.
`CCOC(=O)C1(CCOC)CCN(Cc2nc(C(C)C)cs2)CC1` gave VACV Venus inh -1%, CHX counter 30*, Lassa entry inh 0%[46.1 µM], Vaccinia mCherry inactive, MARV entry inh inconclusive and Shiga inhibitor 68*.
Cc1ccc(S(=O)(=O)NCC(c2ccc3c(c2)OCO3)N2CCOCC2)cc1 (stereo not given) was read as VACV Venus inh -4%, Lassa entry inh -3%, Vaccinia mCherry -21% and MARV entry inh -4%.
O=Nc1c(-c2ccccc2)n(O)[n+]([O-])c1-c1ccccc1 was read as VACV Venus inh 11µM* and Vaccinia mCherry inconclusive.
COC(=O)C1=C(C)C(=O)[C@]2(O)c3ccccc3N(C)[C@]12C was read as MARV entry inh 18%[14.2 µM].
Screening COc1ccc(C(=O)/C=C/Nc2ccc(S(=O)(=O)Nc3cccc(C(C)=O)c3)cc2)cc1 returned VACV Venus inh -29%, CHX counter 39*, Lassa entry inh inconclusive, Vaccinia mCherry -27%, MARV entry inh inconclusive and Shiga inhibitor 93*.
For Cn1c(SCC(=O)c2ccccc2)nnc1-c1cccc(N)c1 the results were VACV Venus inh -14%, CHX counter 29*, Lassa entry inh 2%, Vaccinia mCherry -15%, MARV entry inh inconclusive and Shiga inhibitor 65.
Screening O=C(NCc1ccc2c(c1)OCO2)c1ccccn1 returned VACV Venus inh 8%, CHX counter 20*, Lassa entry inh 27%, Vaccinia mCherry 3%, MARV entry inh 18% and Shiga inhibitor -6.
Screening CCOCCC(=O)Nc1nnc(CCc2ccccc2)s1 returned CHX counter 1 and Shiga inhibitor -5.
Cc1cccc(/C=N/n2c(C3CCCCC3)n[nH]c2=S)c1 was read as CHX counter -5 and Shiga inhibitor -15.
For COc1cccc(C(=O)Nc2ccc3nc(N4CCOCC4)cc(C)c3c2)c1 the results were VACV Venus inh -5%, CHX counter -2, Vaccinia mCherry -8% and Shiga inhibitor 9.
`CCc1ccc(CNC(=O)c2cc3ccccn3n2)cc1` gave VACV Venus inh -7%, Lassa entry inh inconclusive and Vaccinia mCherry -8%.
`CCN(c1ccccc1)S(=O)(=O)c1cc(C(=O)Nc2ccc(Br)cc2)ccc1F` gave VACV Venus inh 13µM*, CHX counter 14*, Lassa entry inh 12µM*, Vaccinia mCherry 14µM*, MARV entry inh inconclusive and Shiga inhibitor 65*.
O=C(NCc1ccccc1)/C(=C\c1ccccc1)NC(=O)c1ccco1 was read as VACV Venus inh -3%, CHX counter 1, Lassa entry inh 5%[46.1 µM], Vaccinia mCherry inactive, MARV entry inh 16%[46.1 µM] and Shiga inhibitor -6.
`COc1ccc(NC(=O)[C@H](Cc2c[nH]c3ccccc23)NC(=O)[C@@H]2Cc3ccccc3CN2)cc1` gave VACV Venus inh 14%, CHX counter 19*, Vaccinia mCherry inconclusive and Shiga inhibitor 15.
`O=C(NN1C(=O)C2CC=C(Cl)CC2C1=O)c1ccncc1` (stereo not given) gave CHX counter -2 and Shiga inhibitor 11.
`N#Cc1ccc(NC(=O)c2cccs2)nc1` gave VACV Venus inh -17%, CHX counter 24*, Lassa entry inh 9%[46.1 µM], Vaccinia mCherry 1%, MARV entry inh inconclusive and Shiga inhibitor 74*.
Screening O/N=C1\CCSc2ccc(F)cc21 returned CHX counter 33* and Shiga inhibitor 58*.
COc1cccc(C(=O)Nc2cccc3ccccc23)c1OC was read as VACV Venus inh -12%, CHX counter 20*, Lassa entry inh inconclusive, Vaccinia mCherry -7%, MARV entry inh 8.9µM* and Shiga inhibitor 27*.
`O=C(CN1CCc2ccccc2C1)c1cccs1` gave VACV Venus inh -12%, CHX counter 49*, Lassa entry inh 16%, MARV entry inh inconclusive and Shiga inhibitor 82*.
For COCCNc1nnc(SCC(=O)NC(=O)c2ccccc2)s1 the results were VACV Venus inh 0%, Lassa entry inh 4%, Vaccinia mCherry inactive and MARV entry inh -10%[46.1 µM].
`Cc1ccc(NC(=O)c2oc3ccc4c(c3c2C)C(=O)CC(C)(C)O4)c(C)c1` gave VACV Venus inh -8%, Lassa entry inh inconclusive and Vaccinia mCherry 1%.
O=C(/C=C/c1ccc2c(c1)OCO2)Nc1nncs1 was read as CHX counter 30* and Shiga inhibitor 45*.
`CCCCc1nc2c(c3c1C[C@H](C)OC3)CN(S(=O)(=O)c1ccc(C)cc1)CC2` gave Lassa entry inh inconclusive and MARV entry inh 5%[14.2 µM].
Screening NNc1nc2c(-c3ccc(F)cc3)nnn2c2ccccc12 returned VACV Venus inh 25%, CHX counter 51*, Lassa entry inh -24%, Vaccinia mCherry inconclusive, MARV entry inh 13%[46.1 µM] and Shiga inhibitor 130*.
Screening CC(=O)Nc1ccc(C(=O)Nc2nc(-c3cccnc3)cs2)cc1 returned VACV Venus inh -8%, CHX counter 15*, Lassa entry inh -8%, Vaccinia mCherry -14%, MARV entry inh -18% and Shiga inhibitor 21.
`COC(=O)[C@@H]1CC[C@H](C)[C@@H](c2ccc(C)cc2)N1C(=O)c1ccc(/C=N\OC[C@@H](O)[C@H]2O[C@H]3OC(C)(C)O[C@H]3[C@@H]2O)cc1` gave MARV entry inh 28%[14.2 µM].
`COC(=O)[C@@H]1CCCN1C(=O)c1c(OC)cc(=O)n2c1CCN(Cc1ccc(C)o1)CC2` gave VACV Venus inh -14% and Vaccinia mCherry -18%.

Compound activity from PubChem BioAssay.
